The supplement of paper PMC4466236
Whole data set: some 33,000 sequences, median “E-score (dimensionless, -0.5 to 0.5)” near -0.058, cut for the highest 2% near 0.35. The sample as a whole holds a higher share of the highest values than the screen did.

The sequences below were run on MvaT (assay: PBM 8-mer E-score (mean of HK and ME arrays) (E-score (dimensionless, -0.5 to 0.5)); higher = stronger relative binding preference).
Procedure, shortened: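 Reported values are rank-based E-scores, taken as the mean of two universal arrays and parsed with a custom script. Each 8-mer score falls between -0.5 and 0.5. The arrays, ME and HK, were double-stranded 60-mers with a constant 25-mer primer region and a variable 35-mer region covering all 8-mers. They were probed, by an earlier protocol, with full-length P. aeruginosa MvaT carrying an N-terminal glutathione S-transferase fusion.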

First: CCTGCTCC
Second: ATTTGTTC
The “PBM 8-mer E-score” value of the first is lower: -0.302 for the first, 0.206 for the second.

Compared with ATTTTTTC, AAGTGCGT is lower in “PBM 8-mer E-score” value: 0.132 for the first, -0.0188 for the second.

Compared with ACGGTTTC, ATTAGCCC is higher in “PBM 8-mer E-score” value: -0.215 for the first, 0.0535 for the second.

Going from ACACTAGT to AGTGCTAC, the “PBM 8-mer E-score” value falls from 0.258 to -0.0841.

Compared with CGAAATGC, AATATAAT is higher in “PBM 8-mer E-score” value: -0.0574 for the first, 0.449 for the second.

Compared with GATAAACA, AAGATAAT is higher in “PBM 8-mer E-score” value: 0.278 for the first, 0.287 for the second.

First: CATATAGC
Second: AATATGAT
The “PBM 8-mer E-score” value of the first is lower: 0.0736 for the first, 0.345 for the second.

First: AATATAAA
Second: CATAAACA
The “PBM 8-mer E-score” value of the first is higher: 0.451 for the first, 0.221 for the second.

Going from CACATAAC to CATATAAC, the “PBM 8-mer E-score” value rises from 0.209 to 0.415.

First: TATAAACA
Second: GCTATAAA
The “PBM 8-mer E-score” value of the first is higher: 0.373 for the first, 0.217 for the second.

Compared with GAATGCGA, AATTCTAG is higher in “PBM 8-mer E-score” value: 0.0642 for the first, 0.157 for the second.

First: CCCGGCCC
Second: TGCAAACA
The “PBM 8-mer E-score” value of the first is lower: -0.325 for the first, 0.106 for the second.

First: ACGGAAGG
Second: TATATCAA
The “PBM 8-mer E-score” value of the first is lower: -0.218 for the first, 0.352 for the second.

First: GATATCAA
Second: CATAAAAA
The “PBM 8-mer E-score” value of the first is higher: 0.25 for the first, 0.179 for the second.

Compared with TATAAAAA, CATATCAA is lower in “PBM 8-mer E-score” value: 0.371 for the first, 0.174 for the second.

Going from AAGATAAG to GATAAAAA, the “PBM 8-mer E-score” value rises from 0.148 to 0.273.

First: CACATAAA
Second: CGTATAAA
The “PBM 8-mer E-score” value of the first is lower: 0.179 for the first, 0.209 for the second.

First: CATATAAA
Second: AGTATAAG
The “PBM 8-mer E-score” value of the first is higher: 0.365 for the first, 0.272 for the second.

First: AATATAAG
Second: GAATCATA
The “PBM 8-mer E-score” value of the first is higher: 0.351 for the first, 0.151 for the second.

Compared with CCATCTGA, GTATGAAA is higher in “PBM 8-mer E-score” value: -0.117 for the first, 0.222 for the second.

First: GTCTGAGA
Second: AGAGATGC
The “PBM 8-mer E-score” value of the first is lower: -0.139 for the first, -0.101 for the second.

Compared with ATCTTTAG, AGTGATCG is lower in “PBM 8-mer E-score” value: 0.14 for the first, -0.118 for the second.

Going from AGAGGCTG to TTATTGAA, the “PBM 8-mer E-score” value rises from -0.304 to 0.279.

First: TAGGGTAA
Second: CTGATAAC
The “PBM 8-mer E-score” value of the first is lower: 0.133 for the first, 0.136 for the second.

Going from AGCACAGG to TAACAATA, the “PBM 8-mer E-score” value rises from -0.197 to 0.394.

First: AAACAAGA
Second: TATCAATA
The “PBM 8-mer E-score” value of the first is lower: 0.166 for the first, 0.365 for the second.

Compared with GAACAATA, AAACAATG is lower in “PBM 8-mer E-score” value: 0.267 for the first, 0.201 for the second.

Compared with AAACAATT, GATCAATA is lower in “PBM 8-mer E-score” value: 0.346 for the first, 0.152 for the second.

First: CAACAATA
Second: AAACAACA
The “PBM 8-mer E-score” value of the first is higher: 0.289 for the first, 0.214 for the second.

First: AAACAATC
Second: AAACAATA
The “PBM 8-mer E-score” value of the first is lower: 0.06 for the first, 0.375 for the second.

Compared with AATCAATA, GCAACGAC is lower in “PBM 8-mer E-score” value: 0.283 for the first, -0.141 for the second.

Compared with CCTCAACC, AGATCTCG is higher in “PBM 8-mer E-score” value: -0.226 for the first, -0.173 for the second.

Going from CTCTACTC to GCGCCACC, the “PBM 8-mer E-score” value falls from -0.0821 to -0.15.

Going from ACAGGGGT to AGGACTCG, the “PBM 8-mer E-score” value falls from -0.121 to -0.265.

Compared with ATACAATA, TAACATTA is higher in “PBM 8-mer E-score” value: 0.372 for the first, 0.374 for the second.

Going from GAACATTA to CAACATTA, the “PBM 8-mer E-score” value rises from 0.276 to 0.293.

First: CTACAATA
Second: ATACAATC
The “PBM 8-mer E-score” value of the first is higher: 0.244 for the first, 0.18 for the second.

Going from ATCCGTTC to AGATTGAC, the “PBM 8-mer E-score” value falls from -0.0995 to -0.15.

Compared with AAGATATA, AAGATATC is lower in “PBM 8-mer E-score” value: 0.419 for the first, 0.26 for the second.

First: GAGATATA
Second: AAGATATG
The “PBM 8-mer E-score” value of the first is higher: 0.303 for the first, 0.136 for the second.

Compared with TAGATATA, CAGATATA is lower in “PBM 8-mer E-score” value: 0.368 for the first, 0.237 for the second.

First: ATTTACGA
Second: ATATTTCA
The “PBM 8-mer E-score” value of the first is lower: 0.167 for the first, 0.329 for the second.

Going from ATATTTAG to CTATTTAC, the “PBM 8-mer E-score” value falls from 0.342 to 0.318.

First: CTATTTAA
Second: ATATTTAC
The “PBM 8-mer E-score” value of the first is lower: 0.274 for the first, 0.36 for the second.

Compared with ATATTTAA, AGGCACCA is lower in “PBM 8-mer E-score” value: 0.462 for the first, -0.116 for the second.

Compared with AGCTGTCA, ATGATCGG is lower in “PBM 8-mer E-score” value: -0.156 for the first, -0.174 for the second.

First: AGCTTCCA
Second: CGCAAGTA
The “PBM 8-mer E-score” value of the first is lower: -0.151 for the first, 0.195 for the second.

Going from CTATTATC to ATATTATA, the “PBM 8-mer E-score” value rises from 0.263 to 0.477.

Compared with CCATTATA, ACATTATA is higher in “PBM 8-mer E-score” value: 0.302 for the first, 0.396 for the second.

First: ATATTATG
Second: ATATTATC
The “PBM 8-mer E-score” value of the first is lower: 0.411 for the first, 0.439 for the second.

First: ACATTATG
Second: AGATTATC
The “PBM 8-mer E-score” value of the first is lower: 0.249 for the first, 0.255 for the second.

Compared with GCATTATA, ATCTTATA is lower in “PBM 8-mer E-score” value: 0.309 for the first, 0.238 for the second.

Compared with AGATTATG, ATTCAAAC is lower in “PBM 8-mer E-score” value: 0.189 for the first, 0.174 for the second.

Compared with GATACCGA, GCTGCCCA is lower in “PBM 8-mer E-score” value: 0.0372 for the first, -0.142 for the second.

Compared with GAGGAAGA, ACCCGTTG is lower in “PBM 8-mer E-score” value: -0.133 for the first, -0.195 for the second.

Compared with TAGTCACA, AAAACGTA is higher in “PBM 8-mer E-score” value: 0.0578 for the first, 0.142 for the second.

Compared with CGCCCATC, CACTTGCA is higher in “PBM 8-mer E-score” value: -0.117 for the first, -0.05 for the second.

Going from CAGCCCTG to CGTGTCCA, the “PBM 8-mer E-score” value rises from -0.254 to -0.105.

First: GCACTTCA
Second: GTGTGGTA
The “PBM 8-mer E-score” value of the first is lower: -0.102 for the first, 0.118 for the second.

Compared with CCCTTCGC, AATTAGGG is higher in “PBM 8-mer E-score” value: -0.248 for the first, 0.137 for the second.

First: AATCCCCG
Second: GTATTCTA
The “PBM 8-mer E-score” value of the first is lower: -0.164 for the first, 0.112 for the second.

First: CGATTATA
Second: ATATTCTA
The “PBM 8-mer E-score” value of the first is lower: 0.292 for the first, 0.348 for the second.

Going from GTCTTATA to CTCTTATA, the “PBM 8-mer E-score” value falls from 0.325 to 0.289.

First: CTATTCTA
Second: CTTTTATA
The “PBM 8-mer E-score” value of the first is lower: 0.131 for the first, 0.31 for the second.

Compared with GGATTATA, CTATTATA is higher in “PBM 8-mer E-score” value: 0.32 for the first, 0.44 for the second.

Compared with GTATTATA, AGATTATA is lower in “PBM 8-mer E-score” value: 0.437 for the first, 0.39 for the second.

First: GTATTACA
Second: CGCGCTTC
The “PBM 8-mer E-score” value of the first is higher: 0.224 for the first, -0.107 for the second.

Compared with CAATGTCC, AGCGCCTA is lower in “PBM 8-mer E-score” value: -0.106 for the first, -0.16 for the second.

Going from AACTACGG to CCGCGCCC, the “PBM 8-mer E-score” value falls from 0.0587 to -0.155.

Compared with AACTCGGT, GCTGTAAC is higher in “PBM 8-mer E-score” value: -0.0107 for the first, 0.00489 for the second.

Going from CGCAAGAG to CGCGGTGA, the “PBM 8-mer E-score” value falls from 0.0446 to -0.142.

Compared with CCCTAAGA, ATAGAACG is higher in “PBM 8-mer E-score” value: -0.184 for the first, 0.0944 for the second.

First: CCGCAAAG
Second: ATGGCCAG
The “PBM 8-mer E-score” value of the first is higher: -0.132 for the first, -0.256 for the second.

First: GTATGTTA
Second: ATATGTAA
The “PBM 8-mer E-score” value of the first is lower: 0.288 for the first, 0.309 for the second.

Going from ATATGTTC to CTATGTTA, the “PBM 8-mer E-score” value rises from 0.231 to 0.278.

Going from ATATGTAC to ATATGTCG, the “PBM 8-mer E-score” value falls from 0.368 to 0.22.

First: CTATGTAC
Second: ATATGTTG
The “PBM 8-mer E-score” value of the first is lower: 0.112 for the first, 0.359 for the second.

First: ATATGTTA
Second: AGTCCACT
The “PBM 8-mer E-score” value of the first is higher: 0.423 for the first, -0.0256 for the second.

Going from AATAGACC to TTGTACAA, the “PBM 8-mer E-score” value rises from 0.00124 to 0.161.

Going from CGTCCAGA to CCTGCTCG, the “PBM 8-mer E-score” value falls from -0.16 to -0.298.

Going from ACAGGTGC to AATTGCTG, the “PBM 8-mer E-score” value rises from -0.152 to 0.0923.

Compared with ATACCCTC, CTTGGCCC is lower in “PBM 8-mer E-score” value: -0.12 for the first, -0.249 for the second.

Going from AAATAGTT to AACTAAAG, the “PBM 8-mer E-score” value falls from 0.351 to 0.202.

First: AACTAGTA
Second: AAATAGTC
The “PBM 8-mer E-score” value of the first is higher: 0.303 for the first, 0.235 for the second.

Compared with AACTAGTT, AACTAAAT is lower in “PBM 8-mer E-score” value: 0.392 for the first, 0.351 for the second.

Compared with AACTAAAA, AACTAGTG is lower in “PBM 8-mer E-score” value: 0.345 for the first, 0.19 for the second.

Going from AAATAGTG to AACTAATG, the “PBM 8-mer E-score” value rises from 0.136 to 0.312.

First: AACTAATA
Second: AACTAATT
The “PBM 8-mer E-score” value of the first is lower: 0.323 for the first, 0.401 for the second.
